Measured values taken from PubChem BioAssay AID922 (National Center for Advancing Translational Sciences (NCATS), 2007).
Records with an inconclusive call do not appear. Activity calls are given as the source filed them. The call rests on the fitted dose curve; in most records, active means well fitted inhibition curve with a large enough effect in the signal ratio, with a control signal flat; inconclusive means small, poorly fitted or top-dose-only effect, or effect the other way; inactive means flat fitted curve, though single readings scatter; the % refers to the signal ratio.

experiment: Confirmation Concentration-Response Assay for Identification of Small Molecule Antagonists of Stat Signaling Pathway; settings: SIE-bla cells, IL-6 stimulated, beta-lactamase ratio, 5 h; series mostly up to 38.3 µM
Text: NIH Molecular Libraries Screening Centers Network [MLSCN] NIH Chemical Genomics Center [NCGC] MLSCN Grant: None NCGC Assay Overview: This assay is a retest of actives identified from the Stat signaling pathway assay (PubChem AID 446). The Stat assay is cell-based and measures Interleukin 6 (IL-6) mediated modulation of a beta-lactamase reporter gene controlled by a STAT inducible element (SIE-bla cells, Invitrogen). IL-6 is a cytokine that signals via the JAK/STAT pathway and is implicated in cancer and inflammation. SIE-bla cells are induced by IL-6 at 40 pM EC50 and inhibited by the pan JAK inhibitor, 2-(1,1-Dimethylethyl)-9-fluoro-3,6-dihydro-7H-benz[h]-imidaz[4,5-f]isoquinolin-7-one, at approximately 10 nM IC50. Plated cells were incubated overnight and on the following day, stimulated with 40 pM IL-6 for 5 hrs. The assay was stimulated with an EC50 of IL-6 to retest inhibitors of STAT signaling.
NCGC Assay Protocol Summary: Cells were trypsinized, washed in assay medium (AM, OPTI MEM with 0.5% fetal bovine serum, 0.1 mM nonessential amino acids, 1 mM sodium pyruvate, 10mM HEPES pH 7.3, 100U/ml penicillin, and 100 ug/ml streptomycin) and suspended at […] in AM. Approximately 2500 cells in 5 uL/well was dispensed into 1536-well plates and the cells were incubated overnight at 37 C. 23 nL of compound were delivered by a pin tool and 1 uL of IL-6 (40 pM final concentration in AM) was added. After plates were incubated at 37 C for 5 hrs, 1uL of detector mix (LiveBLAzerTM, Invitrogen) was added, the plates incubated at room temperature for 2.5 hrs, and fluorescence intensity at 460 and 530 nm emissions was measured at 405 nm excitation by an Envision (Perkin Elmer).

Potency, inactive:
CCN(CC)CCNC(=O)c1cc(S(C)(=O)=O)ccc1OC
CCC(=O)Nc1nc(C)c(Oc2ccccc2)c(=O)[nH]1
OC[C@@H]1CCC[C@H](n2cnc3c(=S)nc[nH]c32)O1
ClC(=Nc1cccc2ccccc12)N(c1ccccc1)c1ccccc1

Potency, active:
Cn1c(NCc2ccccc2)nc2c1c(=O)n(Cc1ccc(Br)cc1)c(=O)n2C 15.8 µM
CCCCSc1nc(N)c(C#N)c(-c2cccs2)c1C#N 15.8 µM
O=C(O)CCc1c2ccc(=O)c(O)c-2oc2c(O)c(O)ccc12 10 µM
CCOC(=O)c1[nH]c2cc3c(cc2c1NC(=O)CN1CCc2ccccc2C1)OCO3 15.8 µM
O=C1Nc2ccc(I)cc2/C1=C/c1cc(Br)c(O)c(Br)c1 12.6 µM
COc1cccc2c1[C@H](CO)N1[C@H](C#N)[C@@H]3C[C@H](C(=O)O)[C@@H]([C@@H]1C2)N3C 10 µM
O=C(Nc1ccc(N2CCN(C(=O)c3ccccc3)CC2)c(Cl)c1)c1ccc(Br)o1 10 µM
C=C1C(=O)O[C@@H]2[C@@H]1CC/C(C)=C\CC[C@@]1(C)O[C@H]21 25.1 µM
CC1CCN(CC[S-])CC1.O.O.[Cl][Pt] 25.1 µM
O=C1C(SCCO)=C(SCCO)C(=O)c2ccccc21 6.31 µM
CN(C)S(=O)(=O)c1ccc2c(c1)/C(=C/c1cc3c([nH]1)CCCC3)C(=O)N2 2.51 µM
NS(=O)(=O)c1ccc(N=Nc2cc3ccccc3c(C(=O)O)c2O)cc1 6.31 µM
NCCSc1nc2ccccc2s1 7.94 µM
O=C(O)c1c(Br)c(Br)c(Br)c(Br)c1C1c2ccc(O)cc2Oc2cc(O)ccc21 7.94 µM
COc1ccc(C[C@@H]2C(=O)N[C@H](C)C(=O)N(C)[C@@H]3Cc4ccc(cc4)Oc4cc(ccc4O)C[C@H](C(=O)N[C@@H](C)C(=O)N[C@H](C)C(=O)N2C)N(C)C3=O)cc1 0.199 µM
COc1cc(/C=C\C(=O)N2CCCCC2=O)cc(OC)c1OC 12.6 µM
C=C1C(=O)O[C@@H]2[C@H]3O[C@]3(C)CCC=C(C)CC[C@@H]12 7.94 µM
CSc1ncnc2c1ncn2CC(=O)[C@H]1CC[C@H]2[C@H]3CCC4=CC(=O)CC[C@@]4(C)[C@@H]3CC[C@@]12C 2.51 µM
OCc1ccncc1.OCc1ccncc1.[Cl][Pt]([Cl])([Cl])[Cl] 10 µM
